This is part of a sample that, as a whole, favours compounds with a hit. Of some 83,000 tested, about 20% had one in any assay.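 Interpretation: 100, growth as untreated; towards 0, rising growth inhibition; 0, no net growth; 0 to -100, cell death. Compounds scoring below 10 were considered active.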 Values without a mark were called inactive. Active and inactive are the calls of the source.

Test systems include NCI-H23 lung; NCI-H226 lung; NCI-H322M lung; HOP-62 NSCLC; NCI-H460 lung; HOP-92 NSCLC; NCI-H522 lung; A549/ATCC NSCLC; 786-0 renal; COLO 205 colon.
Assay in all cases: NCI-60 one-dose screen, 48 h (100 = growth as untreated, 0 = no growth, -100 = all killed)
Holding throughout (settings): 10 µM unless noted

As for `CC1=C(C)C(=O)C(Nc2cccc(C(=O)OC(C)(C)C)c2)=C(Br)C1=O`, the growth with NCI-H23 lung was 85.9%; with NCI-H226 lung, 86.5%; with NCI-H322M lung it was 91.1%; in the test on HOP-62 NSCLC, 92.6%; in the test on NCI-H460 lung, 99.7%; in the test on HOP-92 NSCLC it was -32.5% (active). Besides, the growth was 67.4% in the test on NCI-H522 lung, 95.6% in the test on A549/ATCC NSCLC, 96.2% with 786-0 renal and 114% in the test on COLO 205 colon.

Turning to `Cc1ccc(-c2nc(N3CCN(C(=O)c4ccc(OC(F)(F)F)cc4)CC3)c3ccccc3n2)cc1`, the growth was 94.9% with NCI-H23 lung; 83.6% in the test with NCI-H226 lung; 93% in the test on NCI-H322M lung; 99.3% in the test on HOP-62 NSCLC; 92.8% in the test on NCI-H460 lung; 103% with HOP-92 NSCLC. Also, the growth is 82% in the test on NCI-H522 lung, 71.6% in the test on A549/ATCC NSCLC, 81.7% in the test on 786-0 renal and 91.1% with COLO 205 colon.

Consider `COc1cccc(-c2nc(-c3ccc(NC(=O)OC(C)C)cc3)[nH]c2-c2ccnc(Br)c2)c1`, for which the growth in the test on NCI-H23 lung was 15.7%; with NCI-H226 lung, 31.2%; in the test with NCI-H322M lung it was 35.4%; in the test with HOP-62 NSCLC, 22.7%; in the test on NCI-H460 lung it was 16.7%; with HOP-92 NSCLC, 40.7%. Moreover, the growth in the test on NCI-H522 lung is 26.8%; with A549/ATCC NSCLC, 29%; in the test with 786-0 renal it was 0.518% (active); in the test with COLO 205 colon, 25.7%.

For the compound `CCOC(=O)C1=C(N)Oc2c(sc3c(C)cccc23)C1c1ccc(OC)cc1` (stereo not drawn), the growth in the test with NCI-H23 lung was 46.4%; in the test with NCI-H226 lung, 55.2%; in the test with NCI-H322M lung it was 50.9%; with HOP-62 NSCLC, 34.4%; with NCI-H460 lung it was 21.9%; in the test with HOP-92 NSCLC, 66.1%. Further, the growth in the test on NCI-H522 lung is 17.1%; in the test on A549/ATCC NSCLC, 42.7%; with 786-0 renal it was 49.3%; in the test on COLO 205 colon, 118%.

`Cc1ccc2sc3c(NCCN)nc4ccccc4c3c(=O)c2c1`: the growth was 81.1% in the test on NCI-H23 lung; 93.2% with NCI-H226 lung; 81.5% in the test with NCI-H322M lung; 80.6% in the test on HOP-62 NSCLC; -17.1% (active) with NCI-H460 lung; 50.7% in the test on HOP-92 NSCLC. The growth is 85% in the test with NCI-H522 lung, 73.3% with A549/ATCC NSCLC, 87.7% in the test with 786-0 renal and -21.7% (active) with COLO 205 colon.

On to `CCOC(=O)/C(C#N)=C\Nc1ccc2ncnc(Nc3ccc(Cl)cc3Cl)c2c1`, for which the growth in the test on NCI-H226 lung was 99.8%; with NCI-H322M lung, 75.6%; with HOP-62 NSCLC, 101%; in the test with NCI-H460 lung it was 84.8%; with HOP-92 NSCLC it was 56.5%; with NCI-H522 lung it was 95.8%. In addition, the growth is 72.1% in the test with A549/ATCC NSCLC, 82.6% in the test on 786-0 renal and 108% in the test with COLO 205 colon.

In the case of `c1ccc2c(-c3nc(-c4c[nH]c5ccncc45)cs3)c[nH]c2c1`, the growth in the test on NCI-H23 lung was 74.4%; with NCI-H226 lung it was 78.5%; with NCI-H322M lung it was 79.1%; with HOP-62 NSCLC, 49.3%; in the test with NCI-H460 lung, -26.4% (active); in the test with HOP-92 NSCLC, 49.2%. For the same compound, the growth in the test on NCI-H522 lung is 56.3%; in the test with A549/ATCC NSCLC it was 34.5%; in the test on 786-0 renal, 64.9%; in the test on COLO 205 colon it was -77.8% (active).

As for `O=c1cc(SCc2ccccc2)nc[nH]1`, the growth in the test with NCI-H23 lung was 108%; with NCI-H226 lung it was 104%; in the test with NCI-H322M lung it was 105%; with HOP-62 NSCLC it was 91.1%; with NCI-H460 lung, 112%; in the test on HOP-92 NSCLC, 100%. The growth in the test on NCI-H522 lung is 116%; with A549/ATCC NSCLC it was 103%; in the test with 786-0 renal, 95%; with COLO 205 colon, 133%.

Consider `CNc1nc2c(s1)C(c1cc(F)ccc1F)CC(=O)N2` (stereo not drawn), for which the growth is 85.9% in the test on NCI-H23 lung; 84.8% in the test on NCI-H226 lung; 92.2% in the test on NCI-H322M lung; 69.1% in the test on HOP-62 NSCLC; 82.3% in the test with NCI-H460 lung; 85.5% in the test on HOP-92 NSCLC. Also, the growth in the test with NCI-H522 lung is 51.3%; in the test with A549/ATCC NSCLC, 87%; in the test with 786-0 renal, 83.9%; in the test with COLO 205 colon it was 83.7%.

On to `CCN1C(=O)N(CC)C2Nn3c(s/c(=C4\C(=O)N(CC(C)C)c5ccccc54)c3=O)=NC21` (stereo not drawn), for which the growth was 43% with NCI-H23 lung; 84.1% in the test on NCI-H226 lung; 64.9% in the test on NCI-H322M lung; 55.2% in the test on HOP-62 NSCLC; 24.5% in the test with NCI-H460 lung; 81.2% with HOP-92 NSCLC. Besides, the growth in the test on NCI-H522 lung was 15.9%; in the test on A549/ATCC NSCLC, 44.6%; in the test on 786-0 renal, 35.3%; with COLO 205 colon, 4.64% (active).

Regarding `CCCCCCCCCCCCCCCCCC1OCC(COC(=O)O[C@]2(CC)C(=O)OCc3c2cc2n(c3=O)Cc3cc4ccccc4nc3-2)O1` (stereo partly drawn), the growth is 75.4% in the test with NCI-H226 lung; 101% with NCI-H322M lung; 53% in the test with HOP-62 NSCLC; 31.4% with NCI-H460 lung; 92.6% in the test on HOP-92 NSCLC; 82.6% with NCI-H522 lung. The growth in the test with A549/ATCC NSCLC is 78.5%; with 786-0 renal it was 86.7%; in the test with COLO 205 colon it was 79.3%.

The record behind these values is PubChem BioAssay (NCI).
